Data taken from the supplement of paper PMC3414501.
Counter-ions that a name gives are not always drawn.

Experiments:
[1] = test system: S. cerevisiae SK1 pCDA2-eGFP (USY613), sporulating; test: CDA2-GFP sporulation assay sensitivity score (z-score vs DMSO controls); higher = stronger inhibition of sporulation, active = hit call of the paper;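 also: active if sensitivity score above 5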
[2] = test system: S. cerevisiae NKY1551 his4x/his4B, sporulating; test: HIS4 meiotic recombination assay sensitivity score (z-score vs DMSO controls); higher = stronger inhibition of sporulation/recombination, active = hit call of the paper;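 also: active if sensitivity score above 5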
[3] = test system: S. cerevisiae AD1-9 (efflux-pump deficient), vegetative growth in YPD; test: growth sensitivity score (doubling time z-score vs DMSO controls); higher = slower growth, strongly negative scores also mark growth inhibition (complete suppression), active = hit call of the paper
Summary of the method: (§1)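 Optical density of Saccharomyces cerevisiae cultures in microtiter plates was followed every 15 min for 24 hours after seeding at an OD600 of 0.065. Eight solvent-only wells were run per experiment. Growth sensitivity scores were found by subtracting the solvent-only mean from the compound mean and dividing by the solvent-only standard deviation.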

[4] = test system: S. cerevisiae BY4741 (wild-type), vegetative growth in YPD; test: as above
Summary of the method: as §1

| Structure (SMILES) | CDA2-GFP sporulation assay sensitivity score [1] | HIS4 meiotic recombination assay sensitivity score [2] | growth sensitivity score [3] | growth sensitivity score [4] |
| --- | --- | --- | --- | --- |
| COC(=O)C1=C(C)NC(C)=C(C(=O)OC)C1c1ccccc1[N+](=O)[O-] [Nifedipine] (stock concentration (mM, diluted 1:100): 10.7) | 3.14 (inactive) | 1.3 (inactive) | 60 (active) | 4.28 (active) |
| CC[C@H](C)C(=O)O[C@H]1CCC=C2C=C[C@H](C)[C@H](CC[C@@H]3C[C@@H](O)CC(=O)O3)[C@H]21 [Mevastatin] (stock concentration (mM, diluted 1:100): 10) | 0.51 (inactive) | 1.32 (inactive) | 130 (active) | 2.89 (active) |
| CC(c1cc2ccccc2s1)N(O)C(N)=O (centres undefined) [Zileuton] (stock concentration (mM, diluted 1:100): 10) | -0.22 (inactive) | -2.31 (inactive) | 0.45 (inactive) | -0.81 (inactive) |
| Nc1c2c(nc3ccccc13)CCCC2 [Tacrine hydrochloride] (stock concentration (mM, diluted 1:100): 9) | 10.2 (active) | -2.37 (inactive) | -5.79 | 2.93 (active) |
| C[C@@H]1C[C@H]2[C@@H]3C[C@H](F)C4=CC(=O)C(Cl)=C[C@]4(C)[C@@]3(F)[C@@H](O)C[C@]2(C)[C@@]1(O)C(=O)CO [Halometasone monohydrate] (stock concentration (mM, diluted 1:100): 10) | 0.27 (inactive) | -1.12 (inactive) | 2.32 (active) | -0.26 (inactive) |
| CCCc1nc2c(C)cc(-c3nc4ccccc4n3C)cc2n1Cc1ccc(-c2ccccc2C(=O)O)cc1 [Telmisartan] (stock concentration (mM, diluted 1:100): 10) | -1.44 (inactive) | -1.16 (inactive) | 43.7 (active) | 85.7 (active) |
| CN(CCO)CC(O)Cn1cnc2c1c(=O)n(C)c(=O)n2C (centres undefined) [Xanthinol nicotinate] (stock concentration (mM, diluted 1:100): 10) | 2.12 (inactive) | -0.61 (inactive) | 0.36 (inactive) | -1.14 (inactive) |
| CC(=O)NC[C@H]1CN(c2ccc(N3CCOCC3)c(F)c2)C(=O)O1 [Linezolide] (stock concentration (mM, diluted 1:100): 10) | 0.79 (inactive) | -0.83 (inactive) | 2.05 (active) | -1.67 (inactive) |
| COCCCC/C(=N\OCCN)c1ccc(C(F)(F)F)cc1 [Fluvoxamine] (stock concentration (mM, diluted 1:100): 7.7) | -1.51 (inactive) | 8.08 (active) | 9.45 (active) | 2.43 (active) |
| COc1cc(OC)c(C(=O)CCCN2CCCC2)c(OC)c1 [Buflomedil hydrochloride] (stock concentration (mM, diluted 1:100): 8.9) | -0.24 (inactive) | -1.08 (inactive) | 0.38 (inactive) | 2.01 (active) |
| CNC(=N)NCCC[C@H](N)C(=O)O [omega-N-Methylarginine] (stock concentration (mM, diluted 1:100): 9.3) | 1.34 (inactive) | -0.29 (inactive) | -3.59 | -0.56 (inactive) |
| Fc1ccc([C@@H]2CCNC[C@H]2COc2ccc3c(c2)OCO3)cc1 [Paroxetine] (stock concentration (mM, diluted 1:100): 8.8) | -1.35 (inactive) | 9.22 (active) | 118 (active) | 1.33 (inactive) |
| Cc1onc(-c2ccccc2)c1-c1ccc(S(N)(=O)=O)cc1 [Valdecoxib] (stock concentration (mM, diluted 1:100): 10) | -1.13 (inactive) | -1.51 (inactive) | 11 (active) | 0.72 (inactive) |
| Nc1nc2ccc(OC(F)(F)F)cc2s1 [Riluzole] (stock concentration (mM, diluted 1:100): 9.9) | 16.9 (active) | 6.83 (active) | 15.4 (active) | 5.49 (active) |
| COc1cc(C(=O)NC2CCCNC2)cc(OC)c1OC (centres undefined) [Troxipide] (stock concentration (mM, diluted 1:100): 10.1) | -0.11 (inactive) | -0.27 (inactive) | -0.49 (inactive) | 0.38 (inactive) |
| Cc1nc2n(c(=O)c1CCN1CCC(c3noc4cc(F)ccc34)CC1)CCCC2 [Risperidone] (stock concentration (mM, diluted 1:100): 10) | -0.4 (inactive) | 1.75 (inactive) | -2.71 | -0.68 (inactive) |
